From PubChem BioAssay AID624100 (ICCB-Longwood Screening Facility, Harvard Medical School, 2012)
The other results are listed elsewhere or left out. Calls of active or inactive are those of the source.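 How the source made its calls: active means average inhibition over replicates above about 50%, so the earlier screening hit is confirmed (limit read from the data); inactive means the rest, counted as false positives.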

biological target: Ubiquitin carboxyl-terminal hydrolase isozyme L5 (Homo sapiens) (UniProt Q9Y5K5); assay: retest of human UCH37 deubiquitinase inhibitors, confirmation, biochemical, Ub-AMC cleavage rate, fluorescence (AID 624100); details: Proteasome-bound UCH37, Ub-AMC cleavage fluorescence; at 20 µM; active compounds read high;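 further: based on cleavage rate fitted by regression over a 30 min kinetic read; 0% = proteasome plus Ub-AMC and 100% = Ub-AMC without proteasome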
Sequence (Q9Y5K5 whole entry, looked up): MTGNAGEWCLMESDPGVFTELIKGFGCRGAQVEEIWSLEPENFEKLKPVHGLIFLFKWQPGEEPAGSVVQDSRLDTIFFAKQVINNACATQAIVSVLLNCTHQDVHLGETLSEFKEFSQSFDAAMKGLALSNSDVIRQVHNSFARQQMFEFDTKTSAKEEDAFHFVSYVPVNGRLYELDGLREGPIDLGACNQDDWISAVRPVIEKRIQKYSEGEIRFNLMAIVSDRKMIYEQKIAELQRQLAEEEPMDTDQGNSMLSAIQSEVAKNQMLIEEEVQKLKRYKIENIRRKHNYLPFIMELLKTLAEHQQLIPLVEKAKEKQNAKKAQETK

| Structure (SMILES) | inhibition |
| --- | --- |
| CCN(CC)CCCC(C)n1c2nc(=O)[nH]c(=O)c-2nc2cc(Cl)ccc21 (stereo not given) | 85.1% (active) |
| O=C(/C=C/c1ccccc1)c1ccoc1 | 8.47% (inactive) |
| O=C(O)C(c1ccccc1)N1C(=O)/C(=C\c2ccc(-c3cccc(Cl)c3)o2)SC1=S (stereo not given) | 67.4% (active) |
| O=C(NC1CCCC1)C(c1ccc(N2CCOCC2)cc1)N(C(=O)c1ccco1)c1ccccc1F (stereo not given) | 4.55% (inactive) |
| O=C(OCC(=O)N1CCN(c2ccccc2)CC1)c1ccc([N+](=O)[O-])s1 | 22.8% (inactive) |
| CC(=O)N1C(=O)/C(=C2\SC(=S)N(NC(=O)c3ccc(O)cc3)C2=O)c2ccccc21 | 63.5% (active) |
| COc1ccc(S(=O)(=O)/N=C2\C=C(NS(=O)(=O)c3ccccc3)C(=O)c3ccccc32)cc1 | 83.7% (active) |
| COc1ccc(Cn2nnc3c(=O)[nH]c(C4CCN(C(=O)c5ccccc5Cl)CC4)nc32)cc1 | 17.8% (inactive) |
| CC(OC(=O)c1c(F)cccc1F)C(=O)NCCC1=CCCCC1 (stereo not given) | 32.7% (inactive) |
| COc1cc(NC(=O)COC(=O)c2ccc([N+](=O)[O-])s2)cc(OC)c1OC | 14.6% (inactive) |
| CCOC(=O)c1c(C)[nH]c2c1-c1ccccc1C(=O)C2=O | 90.1% (active) |
| CCCCCCCCn1c2c(c(=N)c3c1CCC3)CCCC2 | 42.2% (inactive) |
| O=c1ccc2c(-c3ccccc3S(=O)(=O)O)c3ccc(O)c(O)c3oc-2c1O | 36.2% (inactive) |
| Cc1[nH][nH]c(=O)c1C(c1ccc(-c2ccc(Cl)cc2)o1)c1c(C)[nH][nH]c1=O | 6.33% (inactive) |
| CC(C)NC(=O)/C(C#N)=C\c1ccc(N(C)C)c(Br)c1 | 9.32% (inactive) |
| COC1=C(N2CCOCC2)C(=O)c2ccccc2C1=O | 12.6% (inactive) |
| CC(C)CC[n+]1ccn(C2=C([O-])c3ccccc3C(=O)/C2=N\S(=O)(=O)c2ccccc2)c1 | 29.9% (inactive) |
| N#C/C(=C/c1ccc(N2CCOCC2)o1)C(=O)N1CCOCC1 | 29.8% (inactive) |
| O=C1C(Cl)=C(Oc2ccccc2)C(=O)c2ccccc21 | 95.2% (active) |
| COc1cccc(C2/C(=C(/O)c3ccc(F)cc3)C(=O)C(=O)N2CCN(C)C)c1 (stereo not given) | 12.7% (inactive) |
| COCCN1C=C2C(=O)C(C)(OC(=O)C3CCCC3)C(=O)C=C2C=C1c1ccsc1 (stereo not given) | 24.9% (inactive) |
| Cn1ccc(=Nc2ccc(NC(=O)c3ccc(N=c4ccn(C)c5ccc([N+](=O)[O-])cc45)cc3)cc2)cc1 | 71.3% (active) |
| O=C1Nc2ccc([N+](=O)[O-])cc2C1=Nc1cccc(CO)c1 | -1.27% (inactive) |
| CC1CCCN(C(=O)c2ccc3c(c2)C(=O)N(CCC2=CCCCC2)C3=O)C1 (stereo not given) | 61% (active) |
| Cc1ccc(Nc2cc(C)nc3c(C)ccc([N+](=O)[O-])c23)cc1 | 0.827% (inactive) |
